Results on ten compounds are retold here after ChEMBL document CHEMBL3988442, “University of Dundee, Small-Polar-MMV Screening Library” (2021).

SMILES strings stand for the structures. For some assays here: Measured potencies and affinities stand elsewhere.

What all share (set-up): scale not given: direction of the effect not stated beside the values
In test [1] the target is Protein translocase subunit SecA (Escherichia coli (strain K12)) (UniProt P10408). In words: Assay to Identify E. coli SecA ATPase Inhibitors. In kind it is functional. The conditions noted are these: 30 µM.
Test [2] concerns the target T1, Ubiquitin-activating enzyme e1, putative (Leishmania donovani (strain BPK282A1)) (UniProt E9BSI1).
T1 sequence (whole entry): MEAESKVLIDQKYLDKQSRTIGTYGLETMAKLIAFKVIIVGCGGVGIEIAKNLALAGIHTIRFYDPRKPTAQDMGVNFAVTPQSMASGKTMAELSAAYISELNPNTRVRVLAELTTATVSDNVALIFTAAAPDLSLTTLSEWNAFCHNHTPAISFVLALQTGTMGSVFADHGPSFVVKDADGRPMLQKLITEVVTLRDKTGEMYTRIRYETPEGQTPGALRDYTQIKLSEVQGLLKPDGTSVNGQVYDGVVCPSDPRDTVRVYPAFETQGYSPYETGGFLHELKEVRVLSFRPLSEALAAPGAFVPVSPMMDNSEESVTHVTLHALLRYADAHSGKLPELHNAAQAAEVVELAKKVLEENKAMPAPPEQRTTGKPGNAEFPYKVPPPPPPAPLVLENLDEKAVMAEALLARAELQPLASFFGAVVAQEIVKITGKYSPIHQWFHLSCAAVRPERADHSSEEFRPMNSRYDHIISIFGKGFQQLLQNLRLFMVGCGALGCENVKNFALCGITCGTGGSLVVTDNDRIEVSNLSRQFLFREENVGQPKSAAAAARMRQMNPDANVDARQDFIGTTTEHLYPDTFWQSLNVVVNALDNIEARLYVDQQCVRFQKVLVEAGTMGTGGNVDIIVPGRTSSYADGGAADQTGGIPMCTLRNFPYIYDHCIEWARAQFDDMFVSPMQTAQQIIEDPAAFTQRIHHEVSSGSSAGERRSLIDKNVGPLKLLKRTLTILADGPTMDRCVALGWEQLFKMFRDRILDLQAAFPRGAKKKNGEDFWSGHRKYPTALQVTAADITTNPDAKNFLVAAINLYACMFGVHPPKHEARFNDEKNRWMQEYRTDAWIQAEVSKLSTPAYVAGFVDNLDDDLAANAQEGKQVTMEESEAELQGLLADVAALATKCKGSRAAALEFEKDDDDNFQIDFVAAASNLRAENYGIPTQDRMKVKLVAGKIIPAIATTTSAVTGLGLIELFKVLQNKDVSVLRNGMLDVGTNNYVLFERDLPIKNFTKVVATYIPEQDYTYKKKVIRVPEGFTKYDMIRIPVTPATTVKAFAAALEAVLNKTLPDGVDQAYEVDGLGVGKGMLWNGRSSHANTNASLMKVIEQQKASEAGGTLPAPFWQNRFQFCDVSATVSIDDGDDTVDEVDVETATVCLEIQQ
In words: Leishmania donovani Ubiquitin Activating Enzyme (LdE1). In kind it is functional. The following applies: 30 µM.

Test [3] concerns the target AMP-activated protein kinase, AMPK (Homo sapiens) (UniProt P54646+O43741+P54619+Q9UGJ0+Q9Y478+Q13131+Q9UGI9). In words: AMP-dependent Kinase enzyme assay. An in vitro enzyme assay that detects ADP turnover that is directly proportional to AMPK activity. This uses naive AMPK that is activated during the assay with MK-8722. The format is functional. The conditions noted are these: 30 µM.

Test [4] concerns the target Sialic acid-binding Ig-like lectin 9 (Homo sapiens) (UniProt Q9Y336). In words: Hs-Siglec9 ALPHAscreen SOP 20170721. The following applies: 10 µM. On the technique in general: Alpha assays give light when donor and acceptor beads are brought close together.
The subject of a further test is Trypanosoma cruzi. In words: Trypanosoma cruzi phosphomannomutase and mannose-1-phosphate guanylyltransferase assay. In kind it is functional. The conditions noted are these: 10 µM.
The target of test [5] is T2, Arginase-2, mitochondrial (Homo sapiens) (UniProt P78540).
T2 sequence (whole entry): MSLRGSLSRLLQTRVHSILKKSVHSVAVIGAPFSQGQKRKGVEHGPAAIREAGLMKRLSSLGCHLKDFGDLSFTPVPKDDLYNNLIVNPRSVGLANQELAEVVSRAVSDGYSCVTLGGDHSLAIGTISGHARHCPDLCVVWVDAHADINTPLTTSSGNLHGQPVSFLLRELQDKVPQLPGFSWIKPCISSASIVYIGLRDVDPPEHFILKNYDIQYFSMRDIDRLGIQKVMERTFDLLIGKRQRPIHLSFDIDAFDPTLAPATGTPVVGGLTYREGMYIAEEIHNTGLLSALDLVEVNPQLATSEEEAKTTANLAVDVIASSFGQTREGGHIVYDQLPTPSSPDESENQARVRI
In words: in vitro enzyme assay to detect the production of urea directly proportional to the activity of Arginase II. Further: in the data most compounds retested in dose-response had high values. The following applies: 33.3 µM. In kind it is functional.

The target in test [6] is T3, Proteasome subunit beta (Trypanosoma cruzi) (UniProt O96673).
T3 sequence (whole entry): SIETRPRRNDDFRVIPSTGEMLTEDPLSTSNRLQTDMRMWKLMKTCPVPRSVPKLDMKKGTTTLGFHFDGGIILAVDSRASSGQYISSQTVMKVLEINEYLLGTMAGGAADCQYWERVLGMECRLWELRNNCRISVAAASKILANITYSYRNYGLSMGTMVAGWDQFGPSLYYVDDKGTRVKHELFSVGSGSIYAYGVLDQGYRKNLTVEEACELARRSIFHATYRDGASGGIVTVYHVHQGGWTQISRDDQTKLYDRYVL
Briefly: Trypanosoma cruzi proteasome chymotrypsin-like activity (TcProtChymo) assay. Further: in the data most compounds retested in dose-response had high values. In kind it is functional. The following applies: 9.37 µM.

The species entered for the next test is Homo sapiens. In words: To identify inhibition of the IFN signalling (Jak-Stat) pathway via expression of an eGFP reporter gene under the control of an IFN-stimulated response element (ISRE) containing MxA promoter. In kind it is functional. The conditions noted are these: 30 µM. A general note: In a reporter assay the amount or activity of a reporter protein is the signal.

Test [7] deals with T4, Tyrosyl-tRNA synthetase, putative (Trypanosoma cruzi (strain CL Brener)) (UniProt Q4DSP6).
T4 sequence (whole entry): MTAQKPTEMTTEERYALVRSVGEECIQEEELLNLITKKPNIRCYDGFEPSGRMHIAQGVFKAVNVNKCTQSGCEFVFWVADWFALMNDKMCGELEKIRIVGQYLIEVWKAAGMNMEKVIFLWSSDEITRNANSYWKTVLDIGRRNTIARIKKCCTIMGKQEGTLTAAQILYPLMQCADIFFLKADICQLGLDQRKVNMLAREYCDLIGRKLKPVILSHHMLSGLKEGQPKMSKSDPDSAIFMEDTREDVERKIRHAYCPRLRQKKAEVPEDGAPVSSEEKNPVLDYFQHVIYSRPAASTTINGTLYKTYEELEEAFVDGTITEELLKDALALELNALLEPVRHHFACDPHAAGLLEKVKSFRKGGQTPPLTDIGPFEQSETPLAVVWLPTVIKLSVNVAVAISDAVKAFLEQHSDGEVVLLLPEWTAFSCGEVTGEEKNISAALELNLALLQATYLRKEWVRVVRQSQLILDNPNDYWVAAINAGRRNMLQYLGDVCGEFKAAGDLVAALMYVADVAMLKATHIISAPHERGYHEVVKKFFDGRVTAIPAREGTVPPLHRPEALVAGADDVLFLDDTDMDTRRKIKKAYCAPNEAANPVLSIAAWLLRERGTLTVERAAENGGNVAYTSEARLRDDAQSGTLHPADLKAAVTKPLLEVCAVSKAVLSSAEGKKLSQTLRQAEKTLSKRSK
Briefly: Trypanosoma cruzi tyrosyl tRNA synthetase (TcYRS) _High Tyrosine SOP. Further: in the data most compounds retested in dose-response had high values. The following applies: 30 µM. In kind it is functional.

The target in test [8] is T4, Tyrosyl-tRNA synthetase, putative (Trypanosoma cruzi (strain CL Brener)). In words: Trypanosoma cruzi tyrosyl tRNA synthetase (TcYRS) SOP. In kind it is functional. The conditions noted are these: 30 µM.
In test [9] the target is Chromo domain-containing protein 1 (Saccharomyces cerevisiae (strain ATCC 204508 / S288c) (Baker's yeast)) (UniProt P32657). In words: ScCHD-1 Enzyme Inhibition Assay. Further: in the data most compounds retested in dose-response had high values. In kind it is functional. The following applies: 30 µM.
Chromo domain-containing protein 1 (Saccharomyces cerevisiae (strain ATCC 204508 / S288c) (Baker's yeast)), sequence (P32657 whole entry, the tested form may be a part): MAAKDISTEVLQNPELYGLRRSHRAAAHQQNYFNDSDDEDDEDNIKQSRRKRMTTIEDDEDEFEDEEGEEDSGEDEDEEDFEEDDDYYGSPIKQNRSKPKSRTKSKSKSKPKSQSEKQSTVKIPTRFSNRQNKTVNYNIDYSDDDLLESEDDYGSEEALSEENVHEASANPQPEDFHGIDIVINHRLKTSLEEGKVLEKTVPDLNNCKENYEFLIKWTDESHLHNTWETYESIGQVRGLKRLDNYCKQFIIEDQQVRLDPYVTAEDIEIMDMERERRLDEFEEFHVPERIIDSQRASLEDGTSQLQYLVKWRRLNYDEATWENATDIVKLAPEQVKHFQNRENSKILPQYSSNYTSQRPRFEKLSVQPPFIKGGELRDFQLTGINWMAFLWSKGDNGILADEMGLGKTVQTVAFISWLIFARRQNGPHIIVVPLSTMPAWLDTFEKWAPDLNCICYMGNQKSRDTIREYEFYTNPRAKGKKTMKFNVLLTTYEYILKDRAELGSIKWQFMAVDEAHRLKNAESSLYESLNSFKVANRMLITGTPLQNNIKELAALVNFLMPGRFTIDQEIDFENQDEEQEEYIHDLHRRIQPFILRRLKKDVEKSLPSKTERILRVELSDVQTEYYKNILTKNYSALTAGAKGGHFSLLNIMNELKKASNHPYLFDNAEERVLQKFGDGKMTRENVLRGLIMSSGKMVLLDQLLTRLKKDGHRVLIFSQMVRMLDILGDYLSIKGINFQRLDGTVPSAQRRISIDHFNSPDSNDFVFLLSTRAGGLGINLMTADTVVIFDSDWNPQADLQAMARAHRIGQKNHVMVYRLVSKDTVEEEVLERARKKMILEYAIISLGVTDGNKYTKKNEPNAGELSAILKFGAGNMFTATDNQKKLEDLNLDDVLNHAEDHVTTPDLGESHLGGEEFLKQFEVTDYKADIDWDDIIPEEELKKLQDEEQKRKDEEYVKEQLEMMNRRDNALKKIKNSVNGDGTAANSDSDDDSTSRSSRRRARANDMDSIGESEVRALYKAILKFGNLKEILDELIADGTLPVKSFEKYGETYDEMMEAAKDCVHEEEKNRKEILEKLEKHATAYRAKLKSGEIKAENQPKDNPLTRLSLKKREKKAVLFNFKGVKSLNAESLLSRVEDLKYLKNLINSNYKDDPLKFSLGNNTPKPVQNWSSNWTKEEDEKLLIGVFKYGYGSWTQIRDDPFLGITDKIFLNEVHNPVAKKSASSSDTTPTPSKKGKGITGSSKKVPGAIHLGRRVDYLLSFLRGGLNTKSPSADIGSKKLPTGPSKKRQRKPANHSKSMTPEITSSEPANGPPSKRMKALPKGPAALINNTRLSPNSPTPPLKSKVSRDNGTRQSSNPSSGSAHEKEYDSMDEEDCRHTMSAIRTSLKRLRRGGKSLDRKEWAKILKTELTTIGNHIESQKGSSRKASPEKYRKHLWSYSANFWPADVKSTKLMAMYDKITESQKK

Protein translocase subunit SecA (Escherichia coli (strain K12)), sequence (P10408 whole entry): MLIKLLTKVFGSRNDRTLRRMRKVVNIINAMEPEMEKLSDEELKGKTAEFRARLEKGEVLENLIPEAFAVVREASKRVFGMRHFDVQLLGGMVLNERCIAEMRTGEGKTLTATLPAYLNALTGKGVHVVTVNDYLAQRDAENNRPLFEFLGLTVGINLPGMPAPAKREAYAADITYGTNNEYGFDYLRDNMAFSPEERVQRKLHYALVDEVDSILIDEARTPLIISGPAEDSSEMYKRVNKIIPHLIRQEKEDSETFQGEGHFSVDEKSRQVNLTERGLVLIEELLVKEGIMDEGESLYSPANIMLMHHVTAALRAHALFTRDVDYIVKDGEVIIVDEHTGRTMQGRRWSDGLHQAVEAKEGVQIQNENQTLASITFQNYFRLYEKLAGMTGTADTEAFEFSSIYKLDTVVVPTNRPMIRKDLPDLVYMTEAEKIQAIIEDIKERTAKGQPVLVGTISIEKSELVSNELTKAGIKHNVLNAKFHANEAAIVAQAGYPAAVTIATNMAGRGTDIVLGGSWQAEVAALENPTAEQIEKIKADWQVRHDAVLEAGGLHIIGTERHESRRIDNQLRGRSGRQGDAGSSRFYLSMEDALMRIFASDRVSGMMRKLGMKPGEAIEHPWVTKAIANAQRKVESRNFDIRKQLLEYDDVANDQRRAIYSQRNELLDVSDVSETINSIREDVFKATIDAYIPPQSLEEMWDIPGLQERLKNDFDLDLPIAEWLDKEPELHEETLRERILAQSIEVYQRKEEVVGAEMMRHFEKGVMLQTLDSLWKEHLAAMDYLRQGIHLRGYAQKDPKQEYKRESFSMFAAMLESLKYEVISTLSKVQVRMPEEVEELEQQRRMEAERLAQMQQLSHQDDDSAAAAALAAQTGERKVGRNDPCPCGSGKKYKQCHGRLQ
Sialic acid-binding Ig-like lectin 9 (Homo sapiens), sequence (Q9Y336 whole entry): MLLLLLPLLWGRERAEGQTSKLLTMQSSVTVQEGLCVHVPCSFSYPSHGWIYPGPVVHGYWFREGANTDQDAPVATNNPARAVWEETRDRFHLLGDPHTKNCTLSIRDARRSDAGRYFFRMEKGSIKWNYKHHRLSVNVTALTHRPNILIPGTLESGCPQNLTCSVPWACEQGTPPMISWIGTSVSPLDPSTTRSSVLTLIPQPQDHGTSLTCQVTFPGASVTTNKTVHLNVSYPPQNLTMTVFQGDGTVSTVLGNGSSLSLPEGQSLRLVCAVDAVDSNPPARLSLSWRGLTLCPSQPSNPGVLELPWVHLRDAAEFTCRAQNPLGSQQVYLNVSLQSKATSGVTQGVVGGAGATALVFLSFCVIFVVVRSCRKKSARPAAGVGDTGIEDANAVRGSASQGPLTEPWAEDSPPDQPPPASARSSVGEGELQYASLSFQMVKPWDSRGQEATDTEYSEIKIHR

As for `CN(C(=O)c1ccccc1Cl)C1CCN(c2ccccn2)CC1`, the Percent Effect in test [1] is -6.46%; in test [2], 23.4%; in test [3] it was -2.17%; in test [4] it was -1.36%; with Trypanosoma cruzi it was 6.95%; in [5], -2.32%. The Percent Effect was 12.7% in test [6]; 9.9% in the test listed under Homo sapiens; 7.62% in test [7]; 23.5% in test [8]; -2.92% in test [9].

Take `CN(Cc1cn2c(n1)CN(C1CCOC1)CC2)Cc1ccco1` (stereo not given): the Percent Effect in [1] is 0.0628%; in [2], 5.33%; in test [3] it was 0.778%; in test [4], 1.26%; with Trypanosoma cruzi, 5.99%; in [5], -58.2%. Besides, the Percent Effect is 16.1% in [6]; 15.2% in the test listed under Homo sapiens; 6.25% in test [7]; 20% in test [8]; -10.2% in test [9].

For the compound `CC(=O)Nc1nc(C2CCN(C(=O)c3cccnc3)CC2)cs1`, the Percent Effect in test [1] was -6.73%; in test [2], 21.3%; in test [3], 0.538%; in test [4], 3.28%; with Trypanosoma cruzi, 2.36%; in [5], -2.56%. Besides, the Percent Effect was 12.1% in test [6]; 5.76% in the test filed under Homo sapiens; 5.32% in test [7]; 19.2% in test [8]; -2.51% in test [9].

On to `CCC1=N[C@@]2(CC[C@@H]3CN(S(=O)(=O)N(C)C)C[C@@H]32)C(=O)N1CC(C)C`, for which the Percent Effect was -1.28% in test [1]; 10.4% in test [2]; -3.92% in test [3]; 6.82% in test [4]; -2.07% in the test with Trypanosoma cruzi; 3.23% in test [5]. Also, the Percent Effect in [6] is -0.696%; in the test filed under Homo sapiens, -7.21%; in [7] it was 5.29%; in test [8], 11.5%; in test [9], -6.8%.

In the case of `Cc1cc(CN2CCN(C(c3ccccc3)c3ccccc3)CC2)no1`, the Percent Effect in [1] was -4.43%; in [2], 12.7%; in test [3] it was -1.9%; in [4] it was 14.9%; in the test on Trypanosoma cruzi it was -2.55%; in test [5], 1.14%. Moreover, the Percent Effect in test [6] was 2.87%; in the test listed under Homo sapiens it was 15.5%; in [7], 8.37%; in test [8], 11.4%; in test [9] it was -8.11%.

As to `O=C(c1c[nH]c(=O)c(Cl)c1)N1C[C@@H]2CC[C@H](C1)N(Cc1ccccc1)C2`, the Percent Effect was -3.94% in test [1]; 5.48% in test [2]; 12.1% in test [3]; 13.9% in test [4]; 2.58% in the test with Trypanosoma cruzi; -8.78% in test [5]. Further, the Percent Effect in test [6] was 15.2%; in the test filed under Homo sapiens it was 9.64%; in test [7] it was 2.08%; in test [8], 11.1%; in test [9], -3.03%.

In the case of `COc1ccc(OC)c(C(O)CN2CC(n3cccn3)C2)c1` (stereo not given), the Percent Effect is -3.82% in test [1]; -10.5% in [2]; 2.67% in test [3]; 6.6% in [4]; 9.02% in the test on Trypanosoma cruzi; 4.98% in test [5]. For the same compound, the Percent Effect is 9.52% in test [6]; -12.8% in the test listed under Homo sapiens; 6.37% in test [7]; 9.76% in test [8]; -8.21% in test [9].

For the compound `CCc1nc2n(n1)CC(NCc1noc(-c3ccccc3)n1)CC2` (stereo not given), the Percent Effect in test [1] was -5.91%; in test [2], 5.26%; in [3] it was -5.76%; in test [4], 10.4%; in the test on Trypanosoma cruzi it was 9.06%; in test [5], 2.52%. Further, the Percent Effect was -2.28% in test [6]; -13.2% in the test listed under Homo sapiens; 3.45% in [7]; 16.1% in [8]; -6.43% in test [9].

As to `COCC(=O)N1CCCn2c(CN3CCCCC3)nnc2C1`, the Percent Effect in test [1] was -0.412%; in test [2], 11%; in test [3], 1.87%; in test [4] it was 4.92%; with Trypanosoma cruzi it was -5.95%; in [5], -2.4%. The Percent Effect in test [6] is 22.7%; in the test listed under Homo sapiens, 24%; in [7] it was 7.29%; in test [8], 11.1%; in test [9] it was -5.31%.

On to `CC(C(=O)NCc1ccc(-n2cncn2)nc1)n1ccnc1` (stereo not given), for which the Percent Effect in [1] is -3.77%; in test [2], 2.6%; in test [3], 0.227%; in test [4], 15%; in the test with Trypanosoma cruzi, 2.25%; in test [5] it was 1.05%. Further, the Percent Effect in [6] is -1.21%; in the test filed under Homo sapiens it was -15.5%; in [7], 2.86%; in [8] it was 2.35%; in test [9], -8.54%.
